Results filed as inconclusive are left out. Activity calls are given as the source filed them. Unless noted, calls come from the whole dose curve; as a rule, active = well fitted curve in the direction sought with a large enough effect in the repeat runs; inconclusive = weak or mixed curves; inactive = no such curve, though single readings can be large; an effect the other way counts as inactive or inconclusive.
Tests used:
[1] = qHTS assay to identify small molecule antagonists of the estrogen receptor alpha (ER-alpha) signaling pathway using the BG1 cell line in the presence of 0.1 nM 17-beta-estradiol - cell viability counter screen (AID 1259241); note: nearly all actives have a fitted effect of over 40% in size
Procedure, shortened: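 Cells were plated and left 24 hr, compounds in DMSO were pinned in, 17beta-estradiol was added to 0.1 nM final, and after 22 hr CellTiter-Fluor reagent was added for 30 min before fluorescence was read.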

[2] = qHTS assay to identify small molecule antagonists of the androgen receptor (AR) signaling pathway using the MDA cell line in the presence of 0.5 nM R1881 - cell viability counter screen (AID 1259242); note: nearly all actives have a fitted effect of over 45% in size
Procedure, shortened: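 Fluorescence from CellTiter-Fluor, which reports protease activity of live cells, was read 30 min after reagent addition to MDA-kb2 cells that had been incubated 16 hr with compound and 0.5 nM R1881.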

[3] = target: Androgen receptor (Homo sapiens) (UniProt P10275); assay: qHTS assay to identify small molecule antagonists of the androgen receptor (AR) signaling pathway using the MDA cell line in the presence of 0.5 nM R1881 (AID 1259243); note: nearly all actives have a fitted effect of over 50% in size
Procedure, shortened: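 Inhibition of R1881 (0.5 nM final) induced reporter signal was measured in human MDA-kb2 cells; note the MMTV promoter also responds to GR. Exposure lasted 16 hr at 37C.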

[4] = qHTS assay to identify small molecule HDAC inhibitors (AID 1259364); note: top concentration of the series differs between compounds; nearly all actives have a fitted effect of over 45% in size
Procedure, shortened: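 Endogenous HDAC class I/II activity was measured in wild-type HCT-116 cells by HDAC-Glo luminescence after 2 h compound treatment.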

[5] = qHTS assay to identify small molecule HDAC inhibitors - cell viability counter screen (AID 1259365); note: series mostly up to about 92 µM; nearly all actives have a fitted effect of over 50% in size
Procedure, shortened: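 Counter screen in wild-type HCT-116 cells: compounds dissolved in DMSO are pin-transferred onto overnight-plated cells and left 2hr at 37C. ATP-based CellTiter-Glo luminescence then measures viable cells.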

[6] = qHTS assay to identify small molecule agonists of the sonic hedgehog signaling (Shh) pathway - cell viability counter screen (AID 1259366); note: nearly all actives have a fitted effect of over 50% in size
Procedure, shortened: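 Cells are plated at 2,000 per well and left 4hr at 37C, 5% CO2 before compound addition. After 23hr of treatment, CellTiter-Fluor reagent is added for 1hr at 37C and fluorescence is measured.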

[7] = qHTS assay to identify small molecule antagonists of the sonic hedgehog signaling (Shh) pathway - cell viability counter screen (AID 1259367); note: nearly all actives have a fitted effect of over 55% in size
Procedure, shortened: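 Using CellTiter-Fluor, viability of Gli1-Luc reporter 3T3 cells is read by fluorescence in the wells used for the Shh luciferase assay. Treatment lasts 23 hr with conditioned medium, then reagent 1 hr at 37C.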

[8] = qHTS assay to identify small molecule agonists of the sonic hedgehog signaling (Shh) pathway (AID 1259368; calls by dose curve;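 note: NIH/3T3-derived 3T3Gli1-Luc cells carrying a stable Gli1-driven firefly luciferase reporter; series mostly up to about 92 µM; nearly all actives have a fitted effect of over 15% in size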)
Procedure, shortened: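 Luminescent signal was taken as a measure of Gli1-controlled luciferase expression in stably transfected NIH/3T3-derived cells that had been treated for 24 hr with compounds delivered in DMSO.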

[9] = qHTS assay to identify small molecule antagonists of the sonic hedgehog signaling (Shh) pathway (AID 1259369; calls by dose curve; note: nearly all actives have a fitted effect of over 45% in size; note: potency is the fitted concentration of half-maximal effect)
Procedure, shortened: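 Screening used 3T3Gli1-Luc cells at 2,000 per well, compounds delivered in DMSO, and conditioned medium as agonist stimulus; plates incubated 24hr at 37 C and 5% CO2 before a 30min luciferase step.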

[10] = target: Estrogen receptor beta (Homo sapiens) (UniProt Q92731); assay: qHTS assay to identify small molecule agonists of the estrogen receptor beta (ER-beta) signaling pathway (AID 1259377; active = well fitted activation curve with a large enough effect in the signal ratio in the repeat runs, not every such curve was filed as active; the % refers to the signal ratio)
Procedure, shortened: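 Agonist mode cell assay in GripTite HEK293T cells expressing an ER-beta fusion that drives beta-lactamase from an Upstream Activator Sequence; 16 hr compound exposure at 37C, then 2 h LiveBLAzer B/G FRET substrate at room temperature, fluorescence read-out.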

[11] = target: Estrogen receptor beta (Homo sapiens) (UniProt Q92731); assay: qHTS assay to identify small molecule antagonists of the estrogen receptor beta (ER-beta) signaling pathway (AID 1259378; active = well fitted inhibition curve with a large enough effect in the signal ratio in the repeat runs, not every such curve was filed as active; the % refers to the signal ratio; note: potency is the fitted concentration of half-maximal effect)
Procedure, shortened: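 Antagonist mode: compounds added to beta-lactamase reporter HEK293T ER-beta-UAS cells stimulated with E2 (1nM final), 16 hr at 37C. LiveBLAzer B/G FRET substrate, 2 hours room temperature, fluorescence read-out.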

[12] = qHTS assay to identify small molecule agonists of the androgen receptor (AR) signaling pathway in the presence of an antagonist - cell viability counter screen (AID 1259379);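 note: MDA-kb2 human breast cancer cells carrying an MMTV luciferase reporter; series mostly up to about 92 µM; nearly all actives have a fitted effect of over 25% in size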
Procedure, shortened: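 In MDA-kb2 cells (human breast carcinoma, MMTV-luciferase), compounds at 15 concentrations plus 3.0uM nilutamide; 16 hr, 37C, 0% CO2; CellTiter-Fluor fluorescence read for viability.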

[13] = target: Androgen receptor (Homo sapiens) (UniProt P10275); assay: qHTS assay to identify small molecule agonists of the androgen receptor (AR) signaling pathway in the presence of an antagonist (AID 1259381; calls by dose curve; note: nearly all actives have a fitted effect of over 15% in size)
Procedure, shortened: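 Here, 15-concentration compound series were pin-transferred onto MDA-kb2 MMTV-luciferase cells already dosed with nilutamide (3.0uM final). After 16hr at 37C, ONE-Glo was added and luminescence read 30min later at room temperature.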

[14] = qHTS assay to identify small molecule antagonists of the estrogen receptor beta (ER-beta) signaling pathway - cell viability counter screen (AID 1259382);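 note: HEK293T cells carrying ER-beta-UAS-bla reporter stimulated with estradiol; series mostly up to about 92 µM; nearly all actives have a fitted effect of over 55% in size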
Procedure, shortened: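 Tox21 10K library tested in qHTS format on ER-beta-bla HEK293T cells stimulated with 1nM E2; 16 hr treatment at 37C. Same-well CellTiter-Glo luminescence served as the cell viability measure.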

[15] = target: Estrogen receptor (Homo sapiens) (UniProt P03372); assay: qHTS assay to identify small molecule agonists of the estrogen receptor alpha (ER-alpha) signaling pathway in the presence of an antagonist (AID 1259383; calls by dose curve; note: top concentration of the series differs between compounds; nearly all actives have a fitted effect of over 15% in size)
Procedure, shortened: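 In VM7Luc4E2 cells, 4,000 per well, compounds at 15 concentrations were co-incubated 22hr at 37C with 10.0nM final ICI-182,780. Luminescence from the stably transfected 4×ERE-luciferase reporter was recorded 30min after ONE-Glo addition.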

[16] = qHTS assay to identify small molecule agonists or antagonists of the thyroid stimulating hormone receptor (TSHR) signaling pathway - wild type cell line counter screen (AID 1259384; calls by dose curve; note: potency is the fitted concentration of half-maximal effect)
Procedure, shortened: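 Counter screen in untransfected Hek293: compounds (15-point titration, triplicate) plus phosphodiesterase inhibitor Ro20-1724 added after 18 h plating; 30 min RT. Intracellular cAMP via competitive d2/cryptate immunoassay, 1 h incubation.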

[17] = target: Estrogen receptor (Homo sapiens) (UniProt P03372); assay: qHTS assay to identify small molecule antagonists of the estrogen receptor alpha (ER-alpha) signaling pathway using the BG1 cell line in the presence of 0.1 nM 17-beta-estradiol (AID 1259244); note: nearly all actives have a fitted effect of over 50% in size
Procedure, shortened: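 Quantitative high-throughput screen in VM7Luc4E2 cells: compound plus 0.1 nM E2 (final), 22 h, 37C, 5% CO2; ONE-Glo added, 30 min room temperature, luminescence measured.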

[18] = qHTS assay to identify small molecule agonists of the estrogen receptor beta (ER-beta) signaling pathway - cell viability counter screen (AID 1259380); note: nearly all actives have a fitted effect of over 30% in size
Procedure, shortened: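 Viability of ER-beta-UAS-bla HEK293T cells was determined by CellTiter-Glo luminescence following 16 hr treatment with test compounds at 37C.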

[19] = target: Thyrotropin receptor (Homo sapiens) (UniProt P16473); assay: qHTS assay to identify small molecule antagonists of the thyroid stimulating hormone receptor (TSHR) signaling pathway (AID 1259385; calls by dose curve; note: nearly all actives have a fitted effect of over 20% in size)
Procedure, shortened: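 Antagonist mode: compound-treated TSHR-expressing HEK293 cells were stimulated with 1.5 ng/mL TSH (final) in presence of Ro20-1724 for 30 min at RT. HTRF cAMP detection after 1 h; each compound tested at 15 concentrations, triplicate.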

[20] = qHTS assay to identify small molecule phospholipidosis (PLD) inducers (AID 1259344; active = well fitted curve in the direction sought with a large enough effect; an effect the other way counts as inactive or inconclusive)
Procedure, shortened: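 Fluorescent phospholipid staining (LipidTOX Red) measured by automated microscopy in fixed HepG2 cells after 24 h treatment; nuclei counterstained with Hoechst 33342; amiodarone as reference inducer.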
% is set by controls: 0 for no effect and ±100 for the full control effect.

Estrogen receptor (Homo sapiens), sequence (P03372 whole entry, looked up): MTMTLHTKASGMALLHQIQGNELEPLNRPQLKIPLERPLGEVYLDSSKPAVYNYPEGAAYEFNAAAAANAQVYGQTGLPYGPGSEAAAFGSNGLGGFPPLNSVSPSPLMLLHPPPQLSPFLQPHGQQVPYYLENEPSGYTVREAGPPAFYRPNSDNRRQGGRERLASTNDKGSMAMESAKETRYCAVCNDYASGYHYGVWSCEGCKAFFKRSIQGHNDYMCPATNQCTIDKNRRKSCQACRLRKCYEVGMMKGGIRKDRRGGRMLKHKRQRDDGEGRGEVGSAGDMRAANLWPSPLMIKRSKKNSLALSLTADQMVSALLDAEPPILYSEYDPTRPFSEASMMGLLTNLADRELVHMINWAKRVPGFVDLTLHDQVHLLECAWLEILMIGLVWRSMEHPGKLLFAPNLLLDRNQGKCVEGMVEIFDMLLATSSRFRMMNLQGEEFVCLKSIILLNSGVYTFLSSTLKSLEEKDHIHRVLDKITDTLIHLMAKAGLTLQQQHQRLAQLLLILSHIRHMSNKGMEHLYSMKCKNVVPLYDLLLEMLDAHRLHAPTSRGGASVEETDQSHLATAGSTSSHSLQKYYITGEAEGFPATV
Thyrotropin receptor (Homo sapiens), sequence (P16473 whole entry, looked up): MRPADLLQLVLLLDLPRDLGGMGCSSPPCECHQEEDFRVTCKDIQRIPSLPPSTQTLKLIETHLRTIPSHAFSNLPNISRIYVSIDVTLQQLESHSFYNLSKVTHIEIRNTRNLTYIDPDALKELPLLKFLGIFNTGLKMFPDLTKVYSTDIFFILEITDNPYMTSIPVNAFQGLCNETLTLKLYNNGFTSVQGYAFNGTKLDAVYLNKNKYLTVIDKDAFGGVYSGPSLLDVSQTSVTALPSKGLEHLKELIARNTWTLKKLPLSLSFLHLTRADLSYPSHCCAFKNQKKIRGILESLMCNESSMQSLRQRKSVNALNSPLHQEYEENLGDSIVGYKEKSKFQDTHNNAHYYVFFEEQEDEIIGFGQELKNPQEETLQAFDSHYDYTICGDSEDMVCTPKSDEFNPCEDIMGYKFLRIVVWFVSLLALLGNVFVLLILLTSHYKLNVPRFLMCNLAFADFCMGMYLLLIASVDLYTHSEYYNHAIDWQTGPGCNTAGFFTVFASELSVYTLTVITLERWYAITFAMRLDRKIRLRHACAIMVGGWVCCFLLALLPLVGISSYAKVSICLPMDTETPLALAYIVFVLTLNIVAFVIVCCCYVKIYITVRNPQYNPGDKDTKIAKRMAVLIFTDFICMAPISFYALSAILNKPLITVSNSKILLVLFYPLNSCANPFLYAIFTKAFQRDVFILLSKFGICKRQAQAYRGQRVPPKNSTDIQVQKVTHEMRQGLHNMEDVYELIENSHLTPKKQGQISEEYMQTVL
Estrogen receptor beta (Homo sapiens), sequence (Q92731 whole entry, looked up, the tested form may be a part): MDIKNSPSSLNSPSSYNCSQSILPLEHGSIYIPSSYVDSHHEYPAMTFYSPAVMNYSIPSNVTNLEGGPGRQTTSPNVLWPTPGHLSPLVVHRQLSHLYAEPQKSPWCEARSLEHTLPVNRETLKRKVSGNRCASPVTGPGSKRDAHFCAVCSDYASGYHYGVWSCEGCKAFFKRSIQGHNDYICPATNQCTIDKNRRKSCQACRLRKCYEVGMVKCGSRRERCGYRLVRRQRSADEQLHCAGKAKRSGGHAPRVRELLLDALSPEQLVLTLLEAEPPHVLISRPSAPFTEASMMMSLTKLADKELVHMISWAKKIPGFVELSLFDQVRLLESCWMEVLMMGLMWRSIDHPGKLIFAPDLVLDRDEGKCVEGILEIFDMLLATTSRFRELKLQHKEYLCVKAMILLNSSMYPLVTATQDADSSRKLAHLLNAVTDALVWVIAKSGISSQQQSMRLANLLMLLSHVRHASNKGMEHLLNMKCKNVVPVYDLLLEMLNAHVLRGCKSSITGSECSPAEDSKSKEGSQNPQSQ
Androgen receptor (Homo sapiens), sequence (P10275 whole entry, looked up): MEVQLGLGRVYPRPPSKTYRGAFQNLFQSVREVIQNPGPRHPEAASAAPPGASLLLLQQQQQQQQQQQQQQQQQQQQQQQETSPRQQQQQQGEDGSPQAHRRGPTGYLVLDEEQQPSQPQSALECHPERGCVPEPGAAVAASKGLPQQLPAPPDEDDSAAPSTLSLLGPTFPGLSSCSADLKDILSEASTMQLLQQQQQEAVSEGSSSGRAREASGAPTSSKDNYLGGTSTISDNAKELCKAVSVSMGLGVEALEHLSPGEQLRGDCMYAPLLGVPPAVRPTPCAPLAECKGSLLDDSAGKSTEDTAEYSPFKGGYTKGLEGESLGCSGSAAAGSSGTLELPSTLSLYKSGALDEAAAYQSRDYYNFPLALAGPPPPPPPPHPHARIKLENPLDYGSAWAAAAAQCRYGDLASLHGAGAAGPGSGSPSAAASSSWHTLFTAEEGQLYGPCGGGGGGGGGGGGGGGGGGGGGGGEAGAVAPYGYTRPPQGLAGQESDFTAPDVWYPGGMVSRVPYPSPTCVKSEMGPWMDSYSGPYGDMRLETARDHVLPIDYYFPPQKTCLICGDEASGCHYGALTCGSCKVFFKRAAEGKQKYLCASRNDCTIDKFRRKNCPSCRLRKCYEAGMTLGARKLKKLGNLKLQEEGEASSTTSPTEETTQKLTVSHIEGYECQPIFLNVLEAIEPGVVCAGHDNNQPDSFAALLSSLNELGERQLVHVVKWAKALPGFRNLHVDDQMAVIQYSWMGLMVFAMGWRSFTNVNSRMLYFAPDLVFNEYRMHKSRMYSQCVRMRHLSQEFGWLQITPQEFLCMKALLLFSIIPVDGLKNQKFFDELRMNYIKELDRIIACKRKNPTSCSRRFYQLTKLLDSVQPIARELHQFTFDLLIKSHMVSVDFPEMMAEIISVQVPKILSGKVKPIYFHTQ

CC1COC2(c3ccccc3Cl)c3cc(Cl)ccc3NC(=O)CN12 (stereo not drawn)
inactive: outcome [1] | outcome [2] | Potency [3] | Potency [4] | outcome [5] | Potency [6] | Potency [7] | outcome [8] | outcome [10] | Potency [12] | Potency [13] | Potency [14] | Potency [15] | Potency [16]
active: Potency [9] 29.8 µM | Potency [11] 26.6 µM

Nc1ccccc1Cl
inactive: outcome [1] | outcome [2] | Potency [3] | Potency [17] | Potency [4] | outcome [5] | Potency [6] | Potency [7] | outcome [8] | Potency [9] | outcome [10] | Potency [11] | Potency [12] | Potency [18] | Potency [13] | Potency [14] | Potency [16] | Potency [19]

C[C@]12CC[C@H]3[C@@H](CCC4=CC(=O)CC[C@@]43C)[C@@H]1CC[C@@H]2C(=O)O
inactive: outcome [1] | outcome [2] | Potency [3] | Potency [17] | Potency [4] | outcome [5] | Potency [6] | Potency [7] | outcome [8] | Potency [9] | outcome [10] | Potency [12] | Potency [18] | Potency [13] | Potency [15] | Potency [16] | Potency [19]

CCC1(c2ccccc2)C(=O)NC(=O)NC1=O
inactive: outcome [1] | outcome [2] | Potency [17] | outcome [20] | Potency [4] | outcome [5] | Potency [6] | Potency [7] | outcome [8] | Potency [9] | outcome [10] | Potency [11] | Potency [12] | Potency [18] | Potency [16] | Potency [19]

CNCC(=O)c1ccc(O)c(O)c1
inactive: outcome [1] | outcome [2] | Potency [17] | PLD induction [20] -2.28% [at 7.66 µM] | Potency [4] | outcome [5] | Potency [6] | Potency [7] | outcome [8] | Potency [9] | Potency [11] | Potency [12] | Potency [14] | Potency [15]
active: Potency [16] 4.22 µM

CCOP(=S)(OCC)Oc1ncn(-c2ccccc2)n1
inactive: outcome [1] | outcome [2] | Potency [3] | Potency [17] | Potency [4] | outcome [5] | Potency [6] | Potency [7] | Potency [9] | Potency [11] | Potency [12] | Potency [13] | Potency [14] | Potency [16] | Potency [19]

CCOC(=O)C(c1c(O)c2ccccc2oc1=O)c1c(O)c2ccccc2oc1=O
inactive: outcome [1] | outcome [2] | Potency [3] | Potency [17] | Potency [4] | outcome [5] | outcome [8] | outcome [10] | Potency [12] | Potency [13] | Potency [15] | Potency [16]

CCCCOC(=O)c1ccccc1C(=O)O
inactive: outcome [1] | outcome [2] | Potency [3] | Potency [4] | outcome [5] | Potency [6] | Potency [7] | Potency [9] | outcome [10] | Potency [11] | Potency [12] | Potency [13] | Potency [14] | Potency [16] | Potency [19]

CCCCCCI
inactive: outcome [1] | outcome [2] | Potency [3] | Potency [17] | Potency [4] | outcome [5] | Potency [6] | Potency [7] | Potency [11] | Potency [12] | Potency [18] | Potency [13] | Potency [14] | Potency [15]
